Screening data (PubChem BioAssay)
The list is not random: actives were taken first. Their share in the collection is about 4.6%.
NLRP3 yeast inh: NALP3 inhibition in yeast; Yeast reconstituted NLRP3/ASC/caspase-1, beta-gal luminescence, 24 h; inhibition, % at 10 µM; hit rate 0.39% among 330,000; AID 2825;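 active = inhibition of 50% or more; inactive = inhibition below 50%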
TIM10 inh: TIM10 yeast growth inhibition | inhibition, % at 10 µM | AID 463195 | S. cerevisiae TIM10 strain growth, BacTiter-Glo luminescence, 24 h | hit rate 1.4% among 330,000;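 active = inhibition of 40% or more at the single tested concentration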;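 note: wild-type TIM10 isogenic control strain grown at permissive 25 °C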
SKKanGAS inh: inhibitors of SKKanGAS S. pyogenes growth in kanamycin (SK-promoter or general growth effect); BacTiter-Glo, 6 h; inhibition, % at 7.5 µM; hit rate 1.3% among 300,000;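 active = mean replicate score, as percent of positive control median, at least 50; inconclusive = mean below 50 but one replicate at or above 50; inactive = mean and every replicate below 50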;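 note: strain carries kanamycin resistance gene driven by streptokinase promoter and grows in 40 µg/ml kanamycin; loss of luminescence reflects streptokinase promoter inhibition or plain growth inhibition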
tim23-1 inh: inhibits growth of tim23-1 mutant yeast; hit rate 1.3% among 330,000; S. cerevisiae tim23-1 growth, BacTiter-Glo luminescence, 24 h; inhibition, % at 20 µM;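 active = growth inhibition of the mutant yeast at or above 50%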;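 note: temperature-sensitive mutant grown at 25 °C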
tim10-1 inh: inhibits growth of tim10-1 mutant yeast; S. cerevisiae tim10-1 ts strain growth, BacTiter-Glo, 24 h; inhibition, % at 20 µM; hit rate 2.2% among 330,000; AID 463190;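 active = inhibition of at least 40%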;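 note: mutant grown at 25 °C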
tim23-1 confirm: tim23-1 yeast growth inhibition, confirmed; shares compounds with tim23-1 inh; S. cerevisiae tim23-1 growth, BacTiter-Glo luminescence, 24 h; inhibition, % at 20 µM; hit rate 83% among 4,400; AID 463218;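 active = inhibition above about 39% in either of two replicate wells at 20 µM, limit read from the data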;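 note: temperature-sensitive tim23-1 mutant grown at 25 °C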
Hits are given with their value; n = inactive; u = inconclusive; x = not tested or not shown.

SMILES	NLRP3 yeast inh	TIM10 inh	SKKanGAS inh	tim23-1 inh	tim10-1 inh	tim23-1 confirm
Cc1ccc(S(=O)(=O)N2CCOCC2)cc1C(=O)NC(C)CCc1ccccc1 (centres undefined)	n	n	x	n	n	x
Cc1cc(C)c(CN2CCC(n3nccc3NC(=O)C3CCOC3)CC2)cc1C (centres undefined)	n	n	n	n	n	x
Cc1ccc2oc(C(Cl)(Cl)Cl)cc(=O)c2c1	n	n	n	75	n	76
COc1ccc2c3c(cccc13)C(=O)N(O)C2=O	x	x	n	x	x	x
c1ccc2c(-c3ccc(OCCN4CCCCC4)cc3)c(-c3ccsc3)sc2c1	n	n	x	63	n	65
CCN1C[C@@H]2[C@@H]3C(=O)N(C)C(=O)[C@@H]3[C@](C)(C(=O)OC)N2C1=NC	x	n	x	n	n	x
O=C(Cn1nc(Cl)nc1Cl)c1ccc(F)cc1	n	n	n	n	n	x
COc1ccc(N=N/C(=C\O)C(=O)c2ccco2)cc1	n	n	n	50	n	58
Cc1ccc(-c2nn(-c3ccccc3)cc2/C=N/O)cc1	n	n	58	59	n	38
Cc1nc2ccccc2c(=O)n1/N=C/c1cc(Br)ccc1O	n	n	n	69	n	76
CC(C)Oc1cccc(C(=O)NC(=S)Nc2ccccc2)c1	n	n	n	51	n	n
COc1cc(SC)ccc1C(=O)Nc1ccc2c(c1)CCC2	n	n	n	51	n	39
CCCCC1CCC(C(=O)N(CC(C)C)c2c(N)n(Cc3ccccc3)c(=O)[nH]c2=O)CC1 (centres undefined)	n	n	n	n	n	x
COc1ccc(OC)c(S(=O)(=O)Nc2c(NC3CCCCC3)c3ccccc3oc2=O)c1	n	n	n	n	n	x
O=C(CN(Cc1ccco1)Cc1ccco1)Nc1cc(S(=O)(=O)N2CCCCC2)ccc1Cl	n	n	x	n	n	x
O=C(NC(=S)Nc1ccccc1Cl)c1ccco1	n	n	n	n	n	x
COC(=O)c1cccc(NC(=O)c2ccc(OC)c(Cl)c2)c1	n	n	n	57	n	48
CCc1nc(Nc2cccc(O)c2)c2oc3ccccc3c2n1	n	n	n	60	n	46
Cc1ccc(-n2[nH]c(C)c(CCC#N)c2=O)cc1	n	n	n	n	n	x
O=c1c(Cl)c(NCc2ccco2)cnn1C12CC3CC(CC(C3)C1)C2	n	n	n	n	n	x
Cc1nn(-c2ccccc2)c(Cl)c1/C=C1\C(=O)N(C)C(=S)N1C	n	n	n	n	n	x
COc1cc(/C=N/NC(=O)c2ccc(N)cc2)ccc1OC(=O)c1cccc(C)c1	n	n	n	65	n	73
CN1C(=O)/C(=C/c2ccc(OCc3ccccc3F)cc2)N(C)C1=S	n	n	n	n	n	x
O=C(CSc1cccc[n+]1[O-])Nc1ccccc1Oc1ccccc1	n	n	n	69	n	76
CC(C)Oc1cc(O)c2c(=O)c(-c3ccc(O)cc3)coc2c1	n	n	n	57	n	61
SMILES	NLRP3 yeast inh	TIM10 inh	SKKanGAS inh	tim23-1 inh	tim10-1 inh	tim23-1 confirm
CCSc1ccc([C@@H]2[C@H]3C(=O)N(CC)C(=O)[C@H]3[C@]3(C(=O)OC)CCCCN23)cc1	n	n	n	81	n	45
O=C(N/N=C/c1cc(Br)cs1)c1c[nH]c2ccccc12	n	n	n	60	n	71
CC(=O)Cn1ncc(N2CCCCC2)c(Cl)c1=O	n	n	n	n	n	x
CC(C)CCN(C(=S)Nc1cccc(C(F)(F)F)c1)C(C)c1ccccn1 (centres undefined)	n	n	n	54	n	54
Cc1[nH][nH]c(=O)c1C(c1ccc(-c2ccc(Cl)c(Cl)c2)o1)c1c(C)[nH][nH]c1=O	n	n	n	75	n	46
O=C(Oc1ccccc1/C=C\C(=O)c1cc2ccccc2o1)c1cccc(F)c1	n	n	n	52	n	58
Cc1ccc(/C=N/n2c(COc3ccccc3)n[nH]c2=S)cc1	n	n	n	53	n	n
Cc1cccc(NC(=O)CCCN=C2NS(=O)(=O)c3ccccc32)c1C	n	n	x	n	n	x
S=c1[nH]nc(COc2ccccc2)n1/N=C/c1cccc(Cl)c1Cl	n	n	n	61	n	44
COc1ccc(NS(=O)(=O)c2cc([N+](=O)[O-])ccc2N/N=C\c2c(C)[nH]c3ccccc23)cc1	n	n	n	n	n	x
O=C(Nc1oc2ccccc2c(=O)c1-c1ccc(Br)cc1)c1ccco1	n	n	n	52	n	41
CC(OC(=O)c1ccc2c(c1)OCCO2)C(=O)c1ccccc1 (centres undefined)	n	n	n	n	n	x
Cn1c(NC(=O)c2ccccc2F)c(-c2cccs2)c(=O)c2ccccc21	n	n	n	n	n	x
CCCc1cc(=O)oc2cc(C)c(CN3CCCC3)c(O)c12	n	n	n	59	n	58
O=C(Nc1oc2ccc(Cl)cc2c(=O)c1-c1ccc(F)cc1)c1ccco1	n	n	n	53	n	46
CCN(CC)c1ccc2c(C)c(-c3ccc(N)cc3)c(=O)oc2c1	n	n	n	55	n	67
COC(=O)c1sccc1NC(=S)NCc1ccc(Cl)cc1	n	n	n	62	n	53
O=C(C1CC1)N1CCc2cc(S(=O)(=O)N3CCOCC3)ccc21	n	n	n	n	n	x
CC(=O)c1ccc(OC(=O)CCc2ccccc2)cc1	n	n	n	n	n	x
Fc1ccc(NC(=S)Nc2nccs2)cc1	n	n	n	n	n	x
C/C(=N\N(c1ccccc1)c1ccccc1)c1ccc(O)cc1	n	n	n	54	n	44
COc1ccc(OCC(=O)O/N=C(\N)c2ccc(OC)cc2)cc1	n	n	n	n	n	x
CC1CC(C)CN(C(=O)c2ccc3c(c2NCCO)C(=O)c2ccccc2C3=O)C1 (centres undefined)	n	n	n	51	n	53
CCOC(=O)c1c(NC(=O)CSc2nnnn2-c2ccc(OC)cc2)sc(C)c1C	n	n	n	50.2	n	81.7
CCN(CC)c1ccc(C(=O)Nc2cccc(F)c2)cc1	n	n	n	65	n	73
SMILES	NLRP3 yeast inh	TIM10 inh	SKKanGAS inh	tim23-1 inh	tim10-1 inh	tim23-1 confirm
COc1cccc(-c2c(C#N)c(N)nc3c2c(C)nn3-c2ccccc2)c1O	n	n	n	51	n	n
CCOC(=O)c1ccc(NC(=O)CSc2nc(=O)n3cccc(C)c3n2)cc1	n	n	n	52	n	50
Cn1nc(C(F)(F)F)c(C(=O)Nc2ccc(F)cc2F)c1Sc1cccc(C(F)(F)F)c1	n	n	n	n	n	x
COc1ccc(C(=O)Nc2ccc(Nc3ccccc3)cc2)cc1[N+](=O)[O-]	n	n	n	52	n	n
COC(=O)C1CCN(C(=O)c2cc(-c3ccc(Cl)s3)nc3ccccc23)CC1	n	n	x	52	n	52
O=C1/C(=C/c2cccc(Br)c2)SC(=S)N1/N=C/c1cc([N+](=O)[O-])ccc1O	n	n	n	82	n	n
CCCCN(C(=O)c1ccc(N2C(=O)c3ccccc3C2=O)cc1)c1c(N)n(CC(C)C)c(=O)[nH]c1=O	n	n	x	n	n	x
O=C(NCC1COc2ccccc2O1)c1ccc(NC(=O)c2ccco2)cc1 (centres undefined)	n	n	n	58	n	53
c1csc(CSc2nnc3sc4ccccc4n23)c1	n	n	n	54	n	50
